The text below walks through data of PubChem BioAssay (NCATS).

The structures appear in SMILES notation. Unmarked numbers belong to inactive results. Inconclusive results are not listed. Active and inactive are the calls of the source. Unless noted, the call rests on the fitted dose curve; in most records, active means well fitted curve in either direction with a large enough effect (not every such curve was filed as active); inconclusive means small, poorly fitted or top-dose-only effect, or another doubt; inactive means flat fitted curve, though single readings scatter.

Test [1] addresses Lysosomal acid glucosylceramidase (Homo sapiens) (UniProt P04062). The experiment in a line: Glucocerebrosidase-p2 (AID 348; in the data active means potency below about 10 µM; further: potency means the concentration at half of the fitted maximal effect). The settings on record: purified GBA, blue fluorogenic substrate, 40 min. A digest of the protocol: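 Compounds titrated from 0.6 nM upwards against 0.2 nM enzyme in pH 5.9 citric acid/KH2PO4, taurocholate, tween-20; blue fluorogenic substrate 80 uM, 40 min room temperature, stopped and read Ex 365/Em 440 for AC50.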

Test [2] is described as follows: AP1 Signaling Pathway (AID 357).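 Further: ME-180 reporter cells stimulated with EGF at its EC50 level; on the % scale 0 is the no-effect control and ±100 the full control effect.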 The note with it: ME-180 AP-1-bla reporter, EGF-induced, beta-lactamase ratio, 5 h; at 7.69 µM (top of the series) unless noted. Put shortly:
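Read-out was the 460nm/530nm emission ratio (excitation 405nm) after CCF4 loading for 2.5 hours at room temperature. Cells carried an AP-1-driven beta-lactamase reporter, were stimulated with EC50 EGF plus compound for 5 hours, and AC50 values came from titrations.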

The target of test [3] is Cytochrome P450 1A2 (Homo sapiens) (UniProt P05177). The experiment in a line: p450-cyp1a2 (AID 410; calls by dose curve; further: potency means the concentration at half of the fitted maximal effect). The note with it: recombinant CYP1A2, luciferin-ME demethylation, luminescence; series mostly up to 11.4 µM. A digest of the protocol: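 Luminescent readout of luciferin formed from Luciferin-ME by human CYP1A2; data normalized against complete inhibition by 57 uM furafylline. Enzyme 20nM, substrate 100uM at Km, 100mM KPO4 buffer, 60 min reaction at room temperature.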
Chain of Cytochrome P450 1A2 (Homo sapiens) (P05177 whole entry, looked up): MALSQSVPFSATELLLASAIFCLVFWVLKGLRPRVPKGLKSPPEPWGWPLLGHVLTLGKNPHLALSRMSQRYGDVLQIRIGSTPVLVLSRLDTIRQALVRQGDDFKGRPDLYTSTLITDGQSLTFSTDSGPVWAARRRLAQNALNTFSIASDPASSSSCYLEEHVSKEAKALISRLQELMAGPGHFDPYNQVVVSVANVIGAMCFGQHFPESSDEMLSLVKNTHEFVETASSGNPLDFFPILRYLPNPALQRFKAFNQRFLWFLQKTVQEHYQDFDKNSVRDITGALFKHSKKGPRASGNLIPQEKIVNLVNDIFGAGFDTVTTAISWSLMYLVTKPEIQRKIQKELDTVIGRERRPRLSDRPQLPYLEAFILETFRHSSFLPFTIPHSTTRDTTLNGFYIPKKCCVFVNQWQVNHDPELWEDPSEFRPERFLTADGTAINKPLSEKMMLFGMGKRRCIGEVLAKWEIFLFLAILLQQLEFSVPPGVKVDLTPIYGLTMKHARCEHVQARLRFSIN

Test [4] in a line: NFAT Signaling Pathway (AID 444).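 Further: carbachol stimulus at about its EC50 of 1 µM final; on the % scale 0 is the no-effect control and ±100 the full control effect.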 The note with it: Jurkat NFAT-bla M1, carbachol, beta-lactamase ratio, 5 h; at 7.69 µM (top of the series) unless noted. Put shortly:
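Jurkat cells with NFAT-driven β-lactamase reporter and co-expressed M1 receptor, stimulated with carbachol (final 1 uM, ~EC50), compound titration, 5 h at 37 °C. CCF4 loaded 1 h at RT; 460/530 nm ratio gave %activity and AC50.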

Test [5] can be described thus: Stat Signaling Pathway (AID 446).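 Further: ME-180 cervical cancer cells given 40 pM IL-6 alongside compound; SIE-controlled beta-lactamase reporter measured as 460/530 nm FRET emission ratio; on the % scale 0 is the no-effect control and ±100 the full control effect.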 The note with it: ME-180 (cervical carcinoma) SIE beta-lactamase reporter, IL-6 stimulated, 5 h; at 7.69 µM (top of the series) unless noted. Put shortly:
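ME-180 cells carrying a SIE-driven beta-lactamase reporter are stimulated with 40 pM IL-6 for 5 h at 37C in the presence of compound. The 460/530 nm FRET substrate ratio is read after 2.5 h at RT. Data are normalised to 300 pM IL-6 and to 125 nM JAK inhibitor controls.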

Test [6] has as its target Glucocorticoid receptor (Homo sapiens) (UniProt P04150). The experiment in a line: GR-GFP Redistribution (AID 450;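 active means compounds whose dose series gives a full or clear partial fitted curve of increased nuclear translocation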; further: potency means the concentration at half of the fitted maximal effect). The settings on record: U2OS GR-GFP nuclear translocation, laser cytometry, 2 h.
Test [7] has the same target. As to the kind of experiment: GR-EFC Redistribution (AID 451; calls by dose curve; further: potency means the concentration at half of the fitted maximal effect). The settings on record: CHO-K1 GR-EFC translocation, beta-gal luminescence, 2 h. Put shortly: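 CHO-K1 cells expressing nuclear EA and GR-ED fragments of b-gal; compounds titrated up to 46 uM final, 2 h at 37 C. GR nuclear translocation read as complemented b-gal luminescence after 1 h RT detection.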
Test [8] has as its target Mitogen-activated protein kinase 10 (Mus musculus) (UniProt Q61831). As to the kind of experiment: JNK3 AlphaScreen Assay (AID 530).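 Further: kinase came from lysate of stimulated human HepG2 cells; signal reports phosphorylation of biotinylated GST-cJun 1-79 at Ser73 with 10 µM ATP; on the % scale 0 is the no-effect control and ±100 the full control effect.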 The settings on record: JNK3 lysate, c-Jun phosphorylation; series mostly up to 11.4 µM. Put shortly:
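Pre-activated (IL-1β/TNFα) JNK3 in HepG2 lysates phosphorylates biotin-GST-cJun(1-79), 10 uM ATP; anti-phospho-cJun(Ser73) AlphaScreen read at room temperature, pH 7.6 Tris buffer. Compounds pre-incubated 15 min as titrations.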

The target of test [9] is 3',5'-cyclic-AMP phosphodiesterase 4B (Homo sapiens) (UniProt Q07343). As to the kind of experiment: qHTS Assay for Inhibitors of PDE-IV (AID 607; active means well fitted activation curve with a large enough effect in the main read-out, with a control signal flat, not every such curve was filed as active; further: % of control where 0% means no effect). The settings on record: HEK293 ACTOne CNG channel cells, membrane potential fluorescence; series mostly up to 22.9 µM. Put shortly: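 HEK293 ACTOne cells with CNG channel (1000/well), endogenous PDE4; membrane potential dye, compounds up to 22.9 uM final. Fluorescence Ex 535/Em 590; RO 20-1724 (100 uM final) as reference.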
Chain of 3',5'-cyclic-AMP phosphodiesterase 4B (Homo sapiens) (Q07343 whole entry, looked up): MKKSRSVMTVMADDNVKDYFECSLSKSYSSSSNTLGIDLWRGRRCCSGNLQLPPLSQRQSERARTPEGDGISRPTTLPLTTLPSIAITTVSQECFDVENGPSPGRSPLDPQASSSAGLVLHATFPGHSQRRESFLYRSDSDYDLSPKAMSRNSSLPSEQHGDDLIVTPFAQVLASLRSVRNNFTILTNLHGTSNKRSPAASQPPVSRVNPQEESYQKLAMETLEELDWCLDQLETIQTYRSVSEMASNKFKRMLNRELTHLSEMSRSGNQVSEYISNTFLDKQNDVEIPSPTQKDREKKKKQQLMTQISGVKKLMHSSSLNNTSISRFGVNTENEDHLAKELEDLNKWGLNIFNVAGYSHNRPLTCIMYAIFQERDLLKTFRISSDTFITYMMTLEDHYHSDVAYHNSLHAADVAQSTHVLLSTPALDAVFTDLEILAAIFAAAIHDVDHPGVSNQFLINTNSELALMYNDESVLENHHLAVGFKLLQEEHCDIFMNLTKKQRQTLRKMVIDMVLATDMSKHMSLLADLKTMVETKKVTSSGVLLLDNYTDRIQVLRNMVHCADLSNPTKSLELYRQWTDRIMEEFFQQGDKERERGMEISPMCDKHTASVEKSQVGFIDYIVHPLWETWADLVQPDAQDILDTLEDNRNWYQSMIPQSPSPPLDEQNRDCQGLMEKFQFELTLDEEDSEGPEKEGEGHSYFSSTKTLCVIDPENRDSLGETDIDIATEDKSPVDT
(In general: qHTS replaces the single test concentration by a dilution series.)

Chain of Glucocorticoid receptor (Homo sapiens) (P04150 whole entry, looked up, the tested form may be a part): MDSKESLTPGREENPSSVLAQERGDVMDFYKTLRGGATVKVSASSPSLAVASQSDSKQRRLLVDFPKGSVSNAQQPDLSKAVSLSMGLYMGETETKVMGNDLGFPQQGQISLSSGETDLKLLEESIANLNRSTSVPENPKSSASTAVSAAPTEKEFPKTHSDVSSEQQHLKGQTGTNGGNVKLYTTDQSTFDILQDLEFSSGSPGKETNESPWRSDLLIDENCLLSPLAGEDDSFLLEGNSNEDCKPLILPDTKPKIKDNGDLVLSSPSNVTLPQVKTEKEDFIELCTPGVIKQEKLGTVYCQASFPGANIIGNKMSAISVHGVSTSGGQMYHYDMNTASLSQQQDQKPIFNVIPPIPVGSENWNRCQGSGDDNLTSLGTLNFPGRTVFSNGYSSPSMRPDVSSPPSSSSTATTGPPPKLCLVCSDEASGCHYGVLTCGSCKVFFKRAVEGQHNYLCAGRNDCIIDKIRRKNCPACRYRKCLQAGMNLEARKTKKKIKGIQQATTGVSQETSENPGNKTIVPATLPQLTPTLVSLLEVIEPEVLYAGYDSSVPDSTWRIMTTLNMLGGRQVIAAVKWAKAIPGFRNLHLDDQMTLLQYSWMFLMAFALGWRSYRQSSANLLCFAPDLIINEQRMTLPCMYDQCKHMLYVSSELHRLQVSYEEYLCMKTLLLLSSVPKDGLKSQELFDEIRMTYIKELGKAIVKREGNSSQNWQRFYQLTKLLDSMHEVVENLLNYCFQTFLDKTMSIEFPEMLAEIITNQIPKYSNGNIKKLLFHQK
Chain of Lysosomal acid glucosylceramidase (Homo sapiens) (P04062 whole entry, looked up): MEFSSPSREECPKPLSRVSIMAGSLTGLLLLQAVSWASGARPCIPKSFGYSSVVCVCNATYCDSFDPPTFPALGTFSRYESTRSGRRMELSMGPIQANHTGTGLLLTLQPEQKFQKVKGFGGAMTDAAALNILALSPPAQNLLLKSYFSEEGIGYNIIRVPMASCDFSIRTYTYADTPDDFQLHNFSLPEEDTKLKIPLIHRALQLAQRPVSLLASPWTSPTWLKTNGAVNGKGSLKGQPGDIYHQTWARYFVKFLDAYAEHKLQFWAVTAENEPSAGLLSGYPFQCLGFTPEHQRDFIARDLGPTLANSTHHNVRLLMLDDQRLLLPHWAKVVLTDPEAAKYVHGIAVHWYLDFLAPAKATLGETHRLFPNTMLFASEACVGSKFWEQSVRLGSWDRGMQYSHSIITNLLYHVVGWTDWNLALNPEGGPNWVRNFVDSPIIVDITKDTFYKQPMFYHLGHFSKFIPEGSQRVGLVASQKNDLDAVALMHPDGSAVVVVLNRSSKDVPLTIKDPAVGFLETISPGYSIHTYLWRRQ

For `Nc1nc(=O)c2[nH]cnc2n1O`, the Potency in test [1] is over 11.4 µM; in test [6], over 46 µM; in test [7], over 9.22 µM. Also, the activity change, negative = inhibition in [2] was 10.1%; in test [4], -5.74%. Moreover, the Potency entry in [3], in test [8] and in [9] was “inactive” throughout. Also, in test [5], the activity, negative = inhibition was 7.15%.
Turning to `c1ccc2cc(-c3cc(-c4cc(-c5ccc6ccccc6c5)on4)no3)ccc2c1`, the Potency in test [1] is over 11.4 µM; in test [3] it was 1.58 µM (active); in test [6] it was over 46 µM; in [7], over 9.22 µM. Also, the figures for the activity change, negative = inhibition in [2] and in [4] were 2.52% and 1.2%, respectively. The activity, negative = inhibition in [5] was 1.33%. Further, the Potency entry in [8] and in [9] was “inactive” each time.
Take `NCCNCC1CCNCC1`: the results for the Potency in test [1], in test [6] and in test [7] were over 11.4 µM, over 46 µM and over 9.22 µM, respectively. In addition, the values for the activity change, negative = inhibition in test [2], in test [3] and in test [4] were 2.94%, -3.6% [at 2.29 µM] and 8.35%, respectively. The activity, negative = inhibition in test [5] is 3.5%. For the same compound, the Potency result in [8] and in test [9] was “inactive” each time.
Take `Cc1cccc2c1Oc1ccccc1[C@@H]2NC(=O)c1ccc([N+](=O)[O-])cc1`: the Potency in test [1] was over 11.4 µM; in test [3], 1 µM (active); in [6] it was over 46 µM; in [7], over 9.22 µM. The activity change, negative = inhibition in test [2] is 0.106%; in test [4], -2.92%. Besides, in [5], the activity, negative = inhibition was -4.56%. Besides, the Potency entry in test [8] and in test [9] was “inactive” in each case.
On to `Nc1nc(N)c2nn(-c3ccc(C(=O)O)cc3)nc2n1`, for which the Potency was over 11.4 µM in test [1], over 46 µM in [6] and over 9.22 µM in test [7]. Moreover, the activity change, negative = inhibition in test [2] was -3.5%; in test [3], -13.4% [at 2.29 µM]; in test [4], 6.6%. The activity, negative = inhibition in test [5] was -0.747%. Moreover, the Potency result in [8] and in [9] was “inactive” in each case.
Regarding `Cn1c(N)c(N=Nc2ccc(S(N)(=O)=O)cc2)c(=O)n(C)c1=O`, the Potency was over 11.4 µM in test [1], over 46 µM in [6] and over 9.22 µM in [7]. The activity change, negative = inhibition is 12.7% in [2], -12.8% [at 2.29 µM] in [3] and 16.4% in test [4]. The activity, negative = inhibition in test [5] was 24.3%. In addition, the Potency entry in [8] and in [9] was “inactive” in each case.
With `O=C(O)CCC(=O)c1ccc(Cl)cc1`, the figures for the Potency in test [1], in test [6] and in [7] were over 11.4 µM, over 46 µM and over 9.22 µM, respectively. Moreover, the activity change, negative = inhibition was 11.6% in test [2] and -7.55% in test [4]. In addition, the Potency result in test [3], in [8] and in test [9] was “inactive” each time. In addition, the activity, negative = inhibition in test [5] was 17.9%.
`N[C@@H](Cc1cccc([N+](=O)[O-])c1)C(=O)O`: the Potency in test [1] was over 11.4 µM; in test [6], over 46 µM; in test [7], over 9.22 µM. Further, the activity change, negative = inhibition in [2] is -0.119%; in test [4], 0.16%. Also, the Potency result in test [3], in [8] and in test [9] was “inactive” throughout. Also, the activity, negative = inhibition in [5] was 0.761%.
`Clc1ccc(C=Nc2ccc3c(c2)Cc2ccccc2-3)c(Cl)c1`: the Potency in [1] was over 11.4 µM; in [3], 0.794 µM (active); in test [6] it was over 46 µM; in test [7] it was over 9.22 µM. Also, the activity change, negative = inhibition in [2] is 3.71%; in test [4], 23.1%. Besides, the activity, negative = inhibition in test [5] is 12.8%. The Potency result in test [8] and in test [9] was “inactive” each time.
With `NCOC(=O)Cc1ccc(Br)cc1`, the Potency is over 11.4 µM in test [1], 0.2 µM (active) in [3], over 46 µM in [6] and over 9.22 µM in test [7]. For the same compound, the activity change, negative = inhibition in test [2] was 2.56%; in test [4], 11%. In test [5], the activity, negative = inhibition is 5.96%. Moreover, the Potency result in test [8] and in test [9] was “inactive” each time.
Consider `N=C(N)c1ccc(-c2ccc(-c3ccc(C(=N)N)cc3)o2)cc1`, for which the Potency in [1] is over 11.4 µM; in test [6], over 46 µM; in test [7], over 9.22 µM. The activity change, negative = inhibition is 7.04% in test [2] and 7.72% in test [4]. In addition, the Potency entry in [3], in test [8] and in test [9] was “inactive” in each case. The activity, negative = inhibition in test [5] was 10.3%.
`CN1CCN(CCCBr)CC1`: the values for the Potency in test [1], in [6] and in [7] were over 11.4 µM, over 46 µM and over 9.22 µM, respectively. In addition, the activity change, negative = inhibition in test [2] was 5.14%; in [4] it was 10.6%. For the same compound, the Potency entry in [3], in test [8] and in test [9] was “inactive” in each case. The activity, negative = inhibition in test [5] was -3.86%.
For the compound `C[N+]1([C@H](CO)Cc2c[nH]c3ccccc23)Cc2ccccc2C1`, the Potency in test [1] was over 11.4 µM; in test [6], over 46 µM; in [7], over 9.22 µM. Further, the activity change, negative = inhibition was -7.62% in test [2] and -15.6% in [4]. The Potency entry in [3], in [8] and in [9] was “inactive” in each case. In [5], the activity, negative = inhibition was 13.4%.
On to `CCc1c(O)c2c(c(O)c1C(C)=O)C(=O)c1c(cc(O)c(C(=O)O)c1C(=O)O)C2=O`, for which the Potency was over 11.4 µM in test [1], over 46 µM in test [6] and over 9.22 µM in test [7]. Besides, the results for the activity change, negative = inhibition in test [2] and in test [4] were -2.41% and 15.1%, respectively. Also, the Potency result in test [3], in test [8] and in [9] was “inactive” throughout. In addition, the activity, negative = inhibition in test [5] was 5.45%.
Turning to `CN(CC(=O)O)CC(=O)O`, the Potency is over 11.4 µM in test [1], over 46 µM in test [6] and over 9.22 µM in test [7]. The activity change, negative = inhibition in test [2] is -6.97%; in test [3], -5.9% [at 2.29 µM]; in [4], 11.1%. The activity, negative = inhibition in [5] is 2.4%. In addition, the Potency result in test [8] and in [9] was “inactive” in each case.
Consider `Cc1cc(C)c2nc3c(c([C@H](O)[C@@H]4CCCCN4)c2c1)CC/C3=C/c1ccc(Cl)cc1`, for which the Potency in [1] is over 11.4 µM; in [6] it was over 46 µM; in test [7] it was over 9.22 µM. For the same compound, the values for the activity change, negative = inhibition in test [2] and in [4] were 4.75% and -2.24%, respectively. The Potency result in test [3], in test [8] and in [9] was “inactive” in each case. The activity, negative = inhibition in [5] is 1.11%.
With `CC(=NC1CCCCC1)c1ccccc1O`, the Potency in [1] was over 11.4 µM; in test [6] it was over 46 µM; in test [7], over 9.22 µM. Moreover, the activity change, negative = inhibition in [2] was 6.06%; in [4], 16.7%. For the same compound, the Potency result in test [3], in test [8] and in test [9] was “inactive” throughout. Moreover, the activity, negative = inhibition in [5] was 11%.
As for `Nc1nc(N)[n+]([O-])c(N)c1NCO`, the Potency in test [1] was over 11.4 µM; in test [6] it was over 46 µM; in test [7], over 9.22 µM. Also, the activity change, negative = inhibition was 7.34% in [2] and 9.37% in test [4]. Moreover, the Potency result in test [3], in [8] and in test [9] was “inactive” throughout. For the same compound, in test [5], the activity, negative = inhibition was 7%.
